This is an account of results in PubChem BioAssay (NCATS).

For assay [1], the target named is Cytochrome P450 3A4 (Homo sapiens) (UniProt P08684). Kind of assay: qHTS Assay for Inhibitors and Substrates of Cytochrome P450 3A4 (AID 884; active means well fitted curve in the direction sought with a large enough effect; an effect the other way counts as inactive or inconclusive; further: series mostly up to about 57 µM; on the % scale 0 is the no-effect control and ±100 the full control effect; nearly all actives have a fitted effect of over 50% in size). Summed up:
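20 nM human CYP3A4 with 25 uM Luciferin-PPXE (at KM) in 200 mM KPO4, preincubated 10 min with compound; NADPH regeneration started a 60 min RT reaction. Luciferin detected by luminescence, normalized to 57 uM ketoconazole as full inhibition.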
Background: qHTS replaces the single test concentration by a dilution series.

Assay [2] in a line: Confirmation and Secondary Assay for Modulators of Hemoglobin Beta Chain Splicing at IVS2 705 locus (AID 930; active means well fitted curve in the direction sought with a large enough effect; an effect the other way counts as inactive or inconclusive;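 further: HeLa cells stably expressing the EGFP-705 splicing reporter; GFP fluorescence per well restored by corrected splicing of the IVS2-705 intron in EGFP; series mostly up to about 46 µM; % of control where 0% means no effect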). Put shortly: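 First, HeLa EGFP-705 cells are seeded at 500/well in Optimem with 2% FCS and left overnight. Next, compound or DMSO is added for 2 days. Finally wells are laser-scanned and total peak GFP intensity scored.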
Assay [3] addresses Ubiquitin carboxyl-terminal hydrolase 1 (Homo sapiens) (UniProt O94782). Kind of assay: Inhibitors of USP1/UAF1: Pilot qHTS (AID 504865; active means well fitted curve in the direction sought with a large enough effect; an effect the other way counts as inactive or inconclusive;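 further: rhodamine fluorescence freed from ubiquitin-rhodamine substrate followed over time; top concentration of the series differs between compounds; on the % scale 0 is the no-effect control and ±100 the full control effect; nearly all actives have a fitted effect of over 35% in size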). Summed up:
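Enzyme-free wells gave the negative control, while test wells held 1nM USP1/UAF1 preincubated with compound for 15 min at room temperature. Ub-Rho at 150nM final started the reaction, and fluorescence at 480/540 nm was recorded kinetically.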

Assay [4] can be described thus: qHTS for Inhibitors of the Functional Ribonucleoprotein Complex (vRNP) of Lassa (LASV) Arenavirus: LASV Primary Screen - GLuc reporter signal (AID 1347082; calls by dose curve; tested in HEK293 reporter line; further: series mostly up to about 57 µM; on the % scale 0 is the no-effect control and ±100 the full control effect; nearly all actives have a fitted effect of over 60% in size).
A short description of assay [5]: qHTS for Inhibitors of the Functional Ribonucleoprotein Complex (vRNP) of Lassa (LASV) Arenavirus: Viability assay - alamar blue signal for LASV Primary Screen (AID 1347083; calls by dose curve; tested in HEK293 reporter line; further: series mostly up to about 57 µM; on the % scale 0 is the no-effect control and ±100 the full control effect; nearly all actives have a fitted effect of over 80% in size).
Assay [6] can be described thus: qHTS for Inhibitors of the Functional Ribonucleoprotein Complex (vRNP) of Lymphocytic Choriomeningitis Arenaviruses (LCMV): Viability assay - alamar blue signal for LCMV Primary Screen (AID 1347085; calls by dose curve; tested in HEK293 reporter line; further: series mostly up to about 57 µM; on the % scale 0 is the no-effect control and ±100 the full control effect; nearly all actives have a fitted effect of over 80% in size).
The target in assay [7] is Nucleoprotein (Lymphocytic choriomeningitis virus (strain Armstrong)) (UniProt P09992). Kind of assay: qHTS for Inhibitors of the Functional Ribonucleoprotein Complex (vRNP) of Lymphocytic Choriomeningitis Arenaviruses (LCMV): LCMV Primary Screen - GLuc reporter signal (AID 1347086). Further: series mostly up to about 57 µM; on the % scale 0 is the no-effect control and ±100 the full control effect; nearly all actives have a fitted effect of over 70% in size.
For assay [8], the target named is Bile acid receptor (Homo sapiens) (UniProt Q96RI1). Kind of assay: qHTS assay for small molecule agonists of farnesoid X receptor signaling (AID 588527).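 Further: series mostly up to about 77 µM; 0% = vehicle basal and 100% = reference agonist.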 Conditions: HEK293T FXR-UAS-bla, beta-lactamase ratio, 16 h; activation: stronger effect = higher value. Summed up:
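FXR-UAS-bla HEK293T, 10% dialyzed FBS; cpds up to 92 uM titration, 16 h 37 C; CCF4 dye 2 h RT; fluorescence. Normalized to chenodeoxycholic acid 100 uM (100%) and DMSO (0%); Hill fit gives EC50, efficacy.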

Assay [9] addresses Peroxisome proliferator-activated receptor delta (Homo sapiens) (UniProt Q03181). Kind of assay: qHTS assay for small molecule agonists of peroxisome proliferator-activated receptor delta signaling (AID 588534).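 Further: 0% = DMSO basal wells and 100% = positive control agonist at 10 µM.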 Put shortly: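 Cells carrying a PPAR-delta beta-lactamase reporter were treated with compounds for 18 h at 37 °C in agonist mode. CCF4 fluorescence was read after 2 h; EC50 and efficacy from Hill fits.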

Assay [10] deals with Estrogen receptor (Homo sapiens) (UniProt P03372). Kind of assay: qHTS assay for small molecule agonists of estrogen receptor alpha signaling (AID 588514).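 Further: 0% = vehicle only and 100% = reference agonist; nearly all actives have a fitted effect of over 70% in size.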 Summed up:
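ER-alpha-UAS-bla GripTite HEK293 cells, 5000/well in 2% charcoal/dextran-stripped FBS medium, treated with compound titrations 18 h at 37 C. CCF4 beta-lactamase read by fluorescence after 2 h RT; normalised to 20 nM 17-beta-estradiol (100%) and DMSO (0%), Hill fit for EC50 and efficacy.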

The target of assay [11] is Bile acid receptor (Homo sapiens) (UniProt Q96RI1). Kind of assay: qHTS assay for small molecule antagonists of farnesoid X receptor signaling (AID 588526). Further: on the % scale 0 is the no-effect control and ±100 the full control effect. Summed up:
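Beta-lactamase reporter antagonist mode: HEK293T FXR-UAS-bla cells, titrated compound, CDCA stimulation, 16 h 37 C, CCF4 dye 2 h RT. Data normalized to CDCA 50 uM and DMSO; Hill-fit IC50.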

Assay [12] addresses Glucocorticoid receptor (Homo sapiens) (UniProt P04150). Kind of assay: qHTS assay for small molecule agonists of glucocorticoid receptor signaling (AID 588532; active means well fitted curve in the direction sought with a large enough effect in the signal ratio, with a control signal flat; the % refers to the signal ratio;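 further: 100% = dexamethasone at 0.1 µM and 0% = DMSO only wells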). Conditions: HeLa MMTV-bla, beta-lactamase ratio, agonist, 18 h; stronger effect = higher value; percent of dexamethasone control, DMSO zero. Summed up: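 Using MMTV-bla HeLa cells in medium with 1% stripped FBS and 25 mM HEPES, compounds were titrated and incubated overnight-length (18 h). Beta-lactamase cleavage of CCF4 was quantified by dual-emission fluorescence.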

The target is the same in assay [13]. Kind of assay: qHTS assay for small molecule antagonists of glucocorticoid receptor signaling (AID 588533; active means well fitted inhibition curve with a large enough effect in the signal ratio, with a control signal flat, not every such curve was filed as active; the % refers to the signal ratio;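 further: cells stimulated with 2 nM dexamethasone as agonist; on the % scale 0 is the no-effect control and ±100 the full control effect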). Summed up: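 Antagonist-mode qHTS: compound titrations added to GRE-bla HeLa cells, then dexamethasone 2 nM final; 18 h, 37 C. CCF4 FRET fluorescence normalized to dexamethasone and DMSO; IC50 from Hill fit.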
The nature of assay [14]: qHTS assay for small molecule antagonists of peroxisome proliferator-activated receptor delta signaling (AID 588535; active means well fitted inhibition curve with a large enough effect in the signal ratio, with a control signal flat, not every such curve was filed as active; the % refers to the signal ratio;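 on max response: cells co-treated with a PPAR-delta agonist as stimulator during compound exposure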). Conditions: HEK293T PPARd-UAS-bla, beta-lactamase FRET ratio, 18 h; 460 nm channel. Put shortly: (§1)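 HEK293T PPAR-delta-UAS-bla cells, 4000/well, 2% charcoal/dextran FBS; 5 h 37 C; cpd titration; 18 h 37 C; CCF4 2 h RT; FI 460/530 nm; Hill fit → IC50, efficacy.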

Assay [15] addresses Peroxisome proliferator-activated receptor delta (Homo sapiens) (UniProt Q03181). The description is as above. Summed up: as §1
Assay [16] concerns the target Peroxisome proliferator-activated receptor gamma (Homo sapiens) (UniProt P37231). Kind of assay: qHTS assay for small molecule antagonists of peroxisome proliferator-activated receptor gamma signaling (AID 588537; active means well fitted inhibition curve with a large enough effect in the signal ratio, with a control signal flat, not every such curve was filed as active; the % refers to the signal ratio;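 further: reporter cells co-stimulated with 50 nM rosiglitazone agonist during compound treatment; % of control where 0% means no effect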). Summed up:
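Antagonist mode, beta-lactamase reporter in HEK293; charcoal/dextran FBS 1%; 3000 cells/well, 37 C 6-6.5 h; cpd titration + rosiglitazone 50 nM final, 16 h 37 C; CCF4, 2 h RT; 460/530 nm; Hill fit → IC50, efficacy.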

The target in assay [17] is Vitamin D3 receptor (Homo sapiens) (UniProt P11473). Kind of assay: qHTS assay for small molecule antagonists of vitamin D receptor signaling (AID 588541).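 Further: receptor activated by calcitriol during compound treatment; series mostly up to about 77 µM; on the % scale 0 is the no-effect control and ±100 the full control effect.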 Summed up: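 Antagonist-mode beta-lactamase reporter assay: HEK293T VDR-UAS-bla cells were exposed to titrated compound alongside 1-alpha,25-dihydroxyvitamin D3 at 3 nM final for 16 h. Values were normalized to the 50 nM agonist control and DMSO basal, with IC50 and efficacy from Hill equation fits.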

Assay [18] shares this target. Kind of assay: qHTS assay for small molecule agonists of vitamin D receptor signaling (AID 588543).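 Further: 0% = DMSO basal and 100% = reference agonist control.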 Summed up: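 Measured: β-lactamase reporter activity (CCF4, 405 nm excitation, 460/530 nm emission) in HEK293T VDR-UAS-bla cells after 16 h compound exposure at 37 °C. Normalization against 50 nM 1α,25-dihydroxyvitamin D3 and DMSO; Hill-fit EC50.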
The nature of assay [19]: qHTS assay for small molecule agonists of retinoid X receptor alpha signaling (AID 588544).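 On activation: 0% = DMSO basal wells and 100% = reference agonist.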 Conditions: HEK293T RXRa-UAS-bla, beta-lactamase reporter, 18 h; 530 nm emission.
Assay [20] concerns the target Retinoic acid receptor RXR-alpha (Homo sapiens) (UniProt P19793). The assay is described as above.
Assay [21] deals with Thyroid hormone receptor beta (Homo sapiens) (UniProt P10828). Kind of assay: qHTS assay for small molecule agonists of thyroid hormone receptor beta signaling (AID 588545).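 Further: 0% = DMSO only and 100% = 10 nM T3.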 Summed up:
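TR-UAS-bla-GripTite HEK 293 cells in medium with 2% charcoal/dextran FBS, 0.1 mM NEAA and 1 mM sodium pyruvate were treated with titrated compounds for 18 hrs at 37 C. Beta-lactamase reporter was read with CCF4 dye (ex 405, em 460/530 nm); EC50 from Hill fits.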

The nature of assay [22]: qHTS assay for small molecule antagonists of retinoid X receptor alpha signaling (AID 588546; active means well fitted inhibition curve with a large enough effect in the signal ratio, with a control signal flat, not every such curve was filed as active; the % refers to the signal ratio;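 further: cells stimulated with 9-cis-retinoic acid as agonist; on the % scale 0 is the no-effect control and ±100 the full control effect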). Conditions: HEK293T RXRa-UAS-bla, beta-lactamase ratio, antagonist mode; measured here: W530 green channel, cytotoxicity proxy. Summed up: (§2)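 Beta-lactamase reporter inhibition, read as CCF4 fluorescence ratio (ex 405, em 460/530 nm) after 2 h at RT. HEK293T UAS-bla cells, 2500/well, were stimulated with 9-cis-RA at 500 or 100 nM final alongside test compound for 18 h at 37 C.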

Assay [23] addresses Retinoic acid receptor RXR-alpha (Homo sapiens) (UniProt P19793). The assay is described as above. Conditions: HEK293T RXRa-UAS-bla, beta-lactamase ratio, antagonist mode. Put shortly:
as §2

Assay [24] in a line: qHTS assay for small molecule agonists of the antioxidant response element (ARE) signaling pathway (AID 651741; active means well fitted activation curve with a large enough effect in the signal ratio; the % refers to the signal ratio; further: potency means the concentration at half of the fitted maximal effect; on activation: % of control where 0% means no effect). Put shortly: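 Quantitative HTS in HepG2 cells stably expressing an ARE-beta-lactamase reporter; 16 h compound exposure at 37 C, followed by 2 h room-temperature incubation with LiveBLAzer B/G FRET substrate and fluorescence measurement.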
Assay [25] can be described thus: qHTS assay for small molecule activators of the nuclear factor-kappa B (NF-kB) signaling pathway (AID 651749; active means well fitted activation curve with a large enough effect in the signal ratio; the % refers to the signal ratio; further: series mostly up to about 77 µM; % of control where 0% means no effect). Conditions: NF-kB-bla ME-180 cells, beta-lactamase FRET ratio, 16 h; activation: stronger effect = higher value. Put shortly:
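Readout: beta-lactamase reporter driven by an NF-kB response element, detected fluorescently as loss of FRET. Cells were the ME-180 line, treated 16 hr at 37C with pin-transferred compound.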

A short description of assay [26]: qHTS assay for environmental chemicals that activate the Aryl hydrocarbon Receptor (AhR) signaling pathway (AID 651777; active means well fitted curve in the direction sought with a large enough effect; an effect the other way counts as inactive or inconclusive; further: % of control where 0% means no effect; nearly all actives have a fitted effect of over 15% in size). Conditions: 1A2-DRE human hepatoma cells, luciferase, 24 h; activation: stronger effect = higher value. Put shortly: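 Quantitative HTS in stably transfected human liver-derived cells whose luciferase gene sits downstream of the CYP1A2 promoter and dioxin response element. After 24 hr exposure at 37 C, One-Glo luminescence was measured.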

Assay [27] has as its target Peroxisome proliferator-activated receptor alpha (Homo sapiens) (UniProt Q07869). Kind of assay: qHTS assay for small molecule agonists of the peroxisome proliferator-activated receptor alpha (PPARalpha) signaling pathway (AID 651778; active means well fitted curve in the direction sought with a large enough effect; an effect the other way counts as inactive or inconclusive; further: % of control where 0% means no effect). Conditions: PathHunter PPARalpha complementation, chemiluminescence, 6 h; stronger effect = higher value. Put shortly: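 Chemiluminescence from complemented enzyme reported PPARalpha activation in cells after 6 hr of compound treatment at 37 C. The detection reagent was incubated for 60 min at room temperature, and compounds were scored as agonists.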

Assay [28] in a line: qHTS assay for cell viability of HEK293 cells (AID 743288; active means well fitted curve in the direction sought with a large enough effect; an effect the other way counts as inactive or inconclusive; further: on the % scale 0 is the no-effect control and ±100 the full control effect; nearly all actives have a fitted effect of over 50% in size). Conditions: ATP luminescence (CellTiter-Glo), 18 h; max response: stronger effect = lower value. Summed up: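 Luminescent ATP quantitation served as the viability read-out. Cells (parental HEK293, 2,000/well) received compounds after at least 5 h at 37 C and were exposed for 18 h before a 30 min room-temperature reagent step.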

Assay [29] is described as follows: qHTS assay for cell viability of the p53RE-bla HCT-116 cell line (AID 743292; active means well fitted curve in the direction sought with a large enough effect; an effect the other way counts as inactive or inconclusive; further: on the % scale 0 is the no-effect control and ±100 the full control effect; nearly all actives have a fitted effect of over 55% in size). Summed up: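 Viability of compound-treated p53RE-bla HCT-116 cells is taken from ATP-dependent luciferase luminescence. Treatment lasts 16 h at 37 C after a 5 h settling period; detection follows 30 min at room temperature.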
Assay [30] has as its target Nuclear receptor subfamily 1 group I member 2 (Rattus norvegicus) (UniProt Q9R1A7). Kind of assay: qHTS assay for small molecule activators of the rat pregnane X receptor (rPXR) signaling pathway (AID 651751; call rule not given here; further: 0% is about no effect). Conditions: rPXR reporter cells, luciferase (One-Glo), 24 h.
Assay [31] is described as follows: qHTS assay for small molecule activators of the human pregnane X receptor (PXR) signaling pathway (AID 720659; call rule not given here; further: 0% is about no effect).
Assay [32] has as its target Estrogen receptor (Homo sapiens) (UniProt P03372). Kind of assay: qHTS assay for small molecule antagonists of estrogen receptor alpha signaling (AID 588513; active means well fitted curve in the direction sought with a large enough effect in the signal ratio, with a control signal flat, not every such curve was filed as active; the % refers to the signal ratio; further: on the % scale 0 is the no-effect control and ±100 the full control effect). Put shortly:
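Antagonist-mode qHTS in ER-alpha-UAS-bla HEK 293 cells: compound titration, 0.5nM estradiol for 18 h, CCF4 fluorescence, Hill-derived IC50.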

Assay [33] deals with Voltage-gated inwardly rectifying potassium channel KCNH2 (Homo sapiens) (UniProt Q12809). Kind of assay: qHTS Assay for Small Molecule Inhibitors of the Human hERG Channel Activity (AID 588834; active means well fitted curve in the direction sought with a large enough effect; an effect the other way counts as inactive or inconclusive;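 further: top concentration of the series differs between compounds; on the % scale 0 is the no-effect control and ±100 the full control effect; lower thallium flux fluorescence means stronger hERG block; nearly all actives have a fitted effect of over 50% in size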). Summed up: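 Blockade is seen as reduced FluxOR thallium-flux fluorescence in U2OS cells expressing hERG from a BacMam construct, in Opti-MEM with 2% FCS. Concentration-response data fitted to the Hill equation for AC50.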

A short description of assay [34]: qHTS assay for small molecule agonists of the antioxidant response element (ARE) signaling pathway measured by Nrf2-dependant transcriptional activity (AID 720636; active means well fitted curve in the direction sought with a large enough effect in the repeat runs; an effect the other way counts as inactive or inconclusive; further: % of control where 0% means no effect). Summed up:
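Quantitative HTS format in HepG2 cells stably expressing an ARE-luciferase reporter; 16 hr compound treatment at 37 C, luciferase signal detected with ONE-Glo.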

Where “and” joins values, the source holds several entries; their conditions need not be identical. Equal values may be shown once. Results filed as inconclusive are left out. Calls of active or inactive are those of the source. Unless noted, the call rests on the fitted dose curve.

Sequence of Nucleoprotein (Lymphocytic choriomeningitis virus (strain Armstrong)) (P09992 whole entry, looked up): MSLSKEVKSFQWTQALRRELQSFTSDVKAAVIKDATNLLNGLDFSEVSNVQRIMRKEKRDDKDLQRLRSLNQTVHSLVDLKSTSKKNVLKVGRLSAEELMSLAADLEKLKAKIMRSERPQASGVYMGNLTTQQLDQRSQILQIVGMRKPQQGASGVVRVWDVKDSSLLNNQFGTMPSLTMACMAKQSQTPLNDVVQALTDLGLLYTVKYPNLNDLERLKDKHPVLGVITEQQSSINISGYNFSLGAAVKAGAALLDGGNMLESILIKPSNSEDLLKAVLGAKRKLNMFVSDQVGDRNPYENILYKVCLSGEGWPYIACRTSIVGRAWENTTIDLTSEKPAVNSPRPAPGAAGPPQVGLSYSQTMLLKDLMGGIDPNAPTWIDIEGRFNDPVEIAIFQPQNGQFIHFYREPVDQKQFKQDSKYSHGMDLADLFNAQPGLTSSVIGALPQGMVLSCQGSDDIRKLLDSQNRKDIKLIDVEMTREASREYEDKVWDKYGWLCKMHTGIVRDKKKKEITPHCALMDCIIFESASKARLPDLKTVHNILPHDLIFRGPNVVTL
Sequence of Peroxisome proliferator-activated receptor delta (Homo sapiens) (Q03181 whole entry, looked up): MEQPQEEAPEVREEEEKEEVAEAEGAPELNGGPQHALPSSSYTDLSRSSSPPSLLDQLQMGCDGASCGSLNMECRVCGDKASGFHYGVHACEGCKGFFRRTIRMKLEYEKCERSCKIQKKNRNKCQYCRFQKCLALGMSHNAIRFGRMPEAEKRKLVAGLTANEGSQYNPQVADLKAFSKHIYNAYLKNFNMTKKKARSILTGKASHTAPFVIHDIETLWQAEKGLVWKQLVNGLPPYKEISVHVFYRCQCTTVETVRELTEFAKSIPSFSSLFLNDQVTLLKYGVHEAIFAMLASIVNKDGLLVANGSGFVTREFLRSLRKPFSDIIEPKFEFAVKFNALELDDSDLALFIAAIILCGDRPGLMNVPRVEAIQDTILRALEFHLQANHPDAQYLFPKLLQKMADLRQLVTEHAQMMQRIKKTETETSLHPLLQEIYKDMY
Sequence of Bile acid receptor (Homo sapiens) (Q96RI1 whole entry, looked up): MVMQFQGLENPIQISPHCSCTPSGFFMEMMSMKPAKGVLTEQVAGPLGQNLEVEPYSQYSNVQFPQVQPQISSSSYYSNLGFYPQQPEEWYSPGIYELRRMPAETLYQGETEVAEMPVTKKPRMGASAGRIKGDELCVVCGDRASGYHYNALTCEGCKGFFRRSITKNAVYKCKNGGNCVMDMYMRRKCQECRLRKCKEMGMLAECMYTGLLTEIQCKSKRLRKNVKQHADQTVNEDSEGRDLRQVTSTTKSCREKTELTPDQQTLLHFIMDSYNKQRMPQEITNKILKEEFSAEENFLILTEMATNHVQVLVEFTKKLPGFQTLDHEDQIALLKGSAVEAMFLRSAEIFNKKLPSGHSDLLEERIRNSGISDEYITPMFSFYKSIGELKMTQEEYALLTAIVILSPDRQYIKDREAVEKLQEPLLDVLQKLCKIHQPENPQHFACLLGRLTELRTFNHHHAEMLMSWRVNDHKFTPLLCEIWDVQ
Sequence of Estrogen receptor (Homo sapiens) (P03372 whole entry, looked up): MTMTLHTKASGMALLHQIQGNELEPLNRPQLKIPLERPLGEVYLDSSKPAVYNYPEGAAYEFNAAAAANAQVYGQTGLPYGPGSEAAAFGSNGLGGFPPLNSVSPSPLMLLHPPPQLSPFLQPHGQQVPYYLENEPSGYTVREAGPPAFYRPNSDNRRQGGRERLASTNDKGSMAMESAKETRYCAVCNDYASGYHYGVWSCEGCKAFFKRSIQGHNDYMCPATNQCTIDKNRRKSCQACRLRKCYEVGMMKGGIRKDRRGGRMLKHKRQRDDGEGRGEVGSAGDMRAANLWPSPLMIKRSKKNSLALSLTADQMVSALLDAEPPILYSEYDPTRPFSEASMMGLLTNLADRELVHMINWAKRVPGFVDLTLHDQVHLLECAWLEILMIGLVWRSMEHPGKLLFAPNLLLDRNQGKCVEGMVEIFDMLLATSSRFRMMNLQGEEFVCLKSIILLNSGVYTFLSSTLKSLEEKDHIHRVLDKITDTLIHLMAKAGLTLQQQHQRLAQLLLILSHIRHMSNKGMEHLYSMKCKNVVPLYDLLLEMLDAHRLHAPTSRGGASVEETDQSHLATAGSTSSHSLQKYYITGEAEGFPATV
Sequence of Retinoic acid receptor RXR-alpha (Homo sapiens) (P19793 whole entry, looked up): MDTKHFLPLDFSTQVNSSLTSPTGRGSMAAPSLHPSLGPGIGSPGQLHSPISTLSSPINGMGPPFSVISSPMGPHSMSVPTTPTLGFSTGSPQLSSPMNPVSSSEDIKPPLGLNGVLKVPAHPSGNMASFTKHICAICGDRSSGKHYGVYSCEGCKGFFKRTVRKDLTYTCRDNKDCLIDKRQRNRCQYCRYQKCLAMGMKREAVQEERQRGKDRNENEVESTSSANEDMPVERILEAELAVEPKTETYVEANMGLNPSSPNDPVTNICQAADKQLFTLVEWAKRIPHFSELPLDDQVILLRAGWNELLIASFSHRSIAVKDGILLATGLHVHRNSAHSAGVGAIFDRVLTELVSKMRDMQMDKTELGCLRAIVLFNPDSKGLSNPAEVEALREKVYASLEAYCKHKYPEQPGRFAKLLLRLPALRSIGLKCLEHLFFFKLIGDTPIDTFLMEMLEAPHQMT
Sequence of Glucocorticoid receptor (Homo sapiens) (P04150 whole entry, looked up): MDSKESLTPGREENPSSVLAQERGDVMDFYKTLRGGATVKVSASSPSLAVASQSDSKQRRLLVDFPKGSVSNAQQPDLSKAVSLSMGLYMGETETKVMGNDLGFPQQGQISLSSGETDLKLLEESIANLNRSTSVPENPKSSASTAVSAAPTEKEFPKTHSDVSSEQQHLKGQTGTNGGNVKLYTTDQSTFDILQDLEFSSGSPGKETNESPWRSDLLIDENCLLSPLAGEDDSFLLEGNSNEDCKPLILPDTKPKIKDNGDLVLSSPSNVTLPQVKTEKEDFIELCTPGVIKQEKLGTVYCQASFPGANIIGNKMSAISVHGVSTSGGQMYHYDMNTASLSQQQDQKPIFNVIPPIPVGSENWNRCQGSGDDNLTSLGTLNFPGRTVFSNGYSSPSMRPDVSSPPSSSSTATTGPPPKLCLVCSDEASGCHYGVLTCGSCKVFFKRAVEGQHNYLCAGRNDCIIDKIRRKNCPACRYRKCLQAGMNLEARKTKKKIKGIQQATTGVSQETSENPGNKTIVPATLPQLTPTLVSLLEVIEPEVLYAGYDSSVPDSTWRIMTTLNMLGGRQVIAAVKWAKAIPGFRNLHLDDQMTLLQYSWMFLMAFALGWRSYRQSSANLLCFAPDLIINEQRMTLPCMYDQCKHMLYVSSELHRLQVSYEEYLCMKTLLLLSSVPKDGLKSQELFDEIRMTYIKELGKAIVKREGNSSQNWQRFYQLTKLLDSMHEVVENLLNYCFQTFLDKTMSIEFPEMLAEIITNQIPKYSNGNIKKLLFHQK
Sequence of Thyroid hormone receptor beta (Homo sapiens) (P10828 whole entry, looked up): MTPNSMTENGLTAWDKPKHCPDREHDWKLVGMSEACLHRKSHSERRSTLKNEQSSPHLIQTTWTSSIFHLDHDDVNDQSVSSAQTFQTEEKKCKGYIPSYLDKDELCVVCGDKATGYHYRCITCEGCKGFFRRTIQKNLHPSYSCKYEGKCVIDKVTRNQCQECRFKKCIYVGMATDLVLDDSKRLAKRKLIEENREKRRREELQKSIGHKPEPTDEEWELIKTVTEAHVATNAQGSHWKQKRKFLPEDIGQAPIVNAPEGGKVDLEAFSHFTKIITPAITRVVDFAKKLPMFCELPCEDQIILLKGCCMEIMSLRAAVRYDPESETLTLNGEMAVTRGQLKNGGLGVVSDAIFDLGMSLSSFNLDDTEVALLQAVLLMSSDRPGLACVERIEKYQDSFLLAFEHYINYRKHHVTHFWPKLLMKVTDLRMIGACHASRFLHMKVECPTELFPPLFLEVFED
Sequence of Vitamin D3 receptor (Homo sapiens) (P11473 whole entry, looked up): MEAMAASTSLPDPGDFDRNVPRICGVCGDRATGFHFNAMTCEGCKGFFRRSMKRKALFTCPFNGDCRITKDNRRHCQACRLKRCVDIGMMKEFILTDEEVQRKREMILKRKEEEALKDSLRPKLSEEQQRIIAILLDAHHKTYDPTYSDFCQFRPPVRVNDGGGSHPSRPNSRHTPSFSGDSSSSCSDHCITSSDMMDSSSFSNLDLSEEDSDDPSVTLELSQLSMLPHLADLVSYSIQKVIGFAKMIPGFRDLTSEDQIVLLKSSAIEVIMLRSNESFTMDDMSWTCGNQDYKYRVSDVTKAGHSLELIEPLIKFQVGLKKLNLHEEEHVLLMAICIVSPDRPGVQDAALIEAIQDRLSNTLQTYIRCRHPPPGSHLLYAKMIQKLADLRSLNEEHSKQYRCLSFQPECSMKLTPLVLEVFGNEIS
Sequence of Peroxisome proliferator-activated receptor alpha (Homo sapiens) (Q07869 whole entry, looked up): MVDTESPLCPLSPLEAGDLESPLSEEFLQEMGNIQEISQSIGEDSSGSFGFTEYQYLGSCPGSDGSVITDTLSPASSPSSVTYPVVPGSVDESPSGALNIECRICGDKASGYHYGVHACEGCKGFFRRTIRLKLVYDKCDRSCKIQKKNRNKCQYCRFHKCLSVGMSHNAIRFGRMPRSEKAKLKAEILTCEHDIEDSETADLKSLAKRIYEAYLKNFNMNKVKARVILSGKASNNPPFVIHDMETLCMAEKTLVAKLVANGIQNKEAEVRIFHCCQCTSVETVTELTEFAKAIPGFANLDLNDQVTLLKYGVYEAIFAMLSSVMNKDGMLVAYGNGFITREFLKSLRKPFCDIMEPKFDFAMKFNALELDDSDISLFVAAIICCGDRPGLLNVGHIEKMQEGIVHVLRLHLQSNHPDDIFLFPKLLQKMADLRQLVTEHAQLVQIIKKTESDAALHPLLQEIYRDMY

Regarding `C[C@@]12CCC(OS(=O)(=O)O)C[C@@H]1CCC1C2CC[C@]2(C)C(=O)CCC12` (stereo not given in full), the Potency entry in [1], in assay [3], in assay [4], in [5], in [6] and in assay [7] was “inactive” each time. Besides, the call in [2] was inactive.
`C/C=C/C=C/CCCCCCCO`: the activation in [8] is -0.999% (inactive). For the same compound, the Potency result in assay [9], in assay [4], in assay [5], in assay [6] and in assay [7] was “inactive” throughout.
Consider `CCOP(=S)(OCC)SCSCC`, for which the Potency result in assay [10], in assay [11], in assay [13], in assay [9], in assay [16] and in assay [18] was “inactive” in each case. For the same compound, the Potency result in [21], in [24], in assay [4], in [5], in assay [6] and in [7] was “inactive” throughout. Besides, the activation is 1.79% (inactive) in [8], -1.34% (inactive) in assay [12], -1.47% (inactive) in [25] and 2.07% (inactive) in assay [26]. For the same compound, the max response is 1.66% in assay [14]; -8.57% in assay [19]; -4.53% in [22]; -2.19% (inactive) in assay [23]; -0.311% (inactive) in assay [27]; -10.1% (inactive) in [28]. Also, in assay [30], the max response was 5.3% (inactive). The outcome in assay [15], in assay [17], in [20], in assay [29] and in assay [31] was inactive.
On to `C[C@H](CCC(=O)O)[C@H]1CC[C@H]2[C@@H]3CC[C@@H]4C[C@H](O)CC[C@]4(C)[C@H]3CC[C@]12C`, for which the Potency result in [32], in assay [21], in assay [33], in assay [34], in assay [4] and in assay [5] was “inactive” each time. Moreover, the Potency result in assay [6] and in [7] was “inactive” each time. Moreover, in assay [24], the Potency was 26.6 µM (active) and 19.3 µM (active).
